Measurements reported in the supplement of paper PMC6555819.

Tests used:
Test in all cases: PBM binding z-score (relative to random genomic background probes); higher = stronger binding; sequences stand for … in GC…GCGATTGACAGCGTAGAATGAAGG
[1] = tested on: RARb homodimer (NR concentration 270 nM)
Method in brief: (§1)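 Ligand-free nuclear receptor dimers were bound for 1 h to custom Agilent 4×180K protein-binding microarrays. Detection used antibodies against each partner (one per run). Binding z-scores rest on regression-normalized fluorescence, with random background probes as the reference.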

[2] = tested on: RARg:RXRa (NR concentration 270 nM, RXRa partner concentration 90 nM)
Method in brief: as §1

[3] = tested on: RARg homodimer (NR concentration 270 nM)
Method in brief: as §1

[4] = tested on: RXRa DBDmut IVT, anti-RXR (DBD mutation: RXRa K156A/R161A, NR concentration 90 nM)
Method in brief: as §1

[5] = tested on: RXRa homodimer (NR concentration 180 nM)
Method in brief: as §1

[6] = tested on: THRa:RXRa (NR concentration 90 nM, RXRa partner concentration 90 nM)
Method in brief: as §1

[7] = tested on: THRa homodimer (NR concentration 90 nM)
Method in brief: as §1

[8] = tested on: VDR:RXRa (NR concentration 270 nM, RXRa partner concentration 90 nM)
Method in brief: as §1

[9] = tested on: VDR homodimer (NR concentration 270 nM)
Method in brief: as §1

## ATATGTAGGCTATCGGGTCATTCAGTTTGCGCAT
[1]
  PBM binding z-score: 2.23
[2]
  PBM binding z-score: 2.01
[3]
  PBM binding z-score: 1.52
[4]
  PBM binding z-score: 1.1
[5]
  PBM binding z-score: 2.08
[6]
  PBM binding z-score: 2.91
[7]
  PBM binding z-score: 1.79
[8]
  PBM binding z-score: 4.58
[9]
  PBM binding z-score: 3.16

## CCTAGCAGGCTAGGGTCACTCAAGCATTTCGCTT
[1]
  PBM binding z-score: 2.67
[2]
  PBM binding z-score: 3.35
[3]
  PBM binding z-score: 2.35
[4]
  PBM binding z-score: 0.61
[5]
  PBM binding z-score: 3.65
[6]
  PBM binding z-score: 3.64
[7]
  PBM binding z-score: 1.81
[8]
  PBM binding z-score: 2.72
[9]
  PBM binding z-score: 1.07

## ACCAGCAGGCCAAGTTTGGGTCACTCAAACAAAG
[1]
  PBM binding z-score: 2.33
[2]
  PBM binding z-score: 2.44
[3]
  PBM binding z-score: 1.51
[4]
  PBM binding z-score: -0.217
[5]
  PBM binding z-score: 0.731
[6]
  PBM binding z-score: 2.61
[7]
  PBM binding z-score: 0.952
[8]
  PBM binding z-score: 0.61
[9]
  PBM binding z-score: 0.435

## ATCTCTAGGTAAGACTCAGTTCAGTGACGAACGC
[1]
  PBM binding z-score: 0.735
[2]
  PBM binding z-score: 0.464
[3]
  PBM binding z-score: 0.443
[4]
  PBM binding z-score: 0.676
[5]
  PBM binding z-score: 0.364
[6]
  PBM binding z-score: 0.824
[7]
  PBM binding z-score: 0.878
[8]
  PBM binding z-score: 0.924
[9]
  PBM binding z-score: 1.74

## GATACAGGGTCAGCTAGAGGCTAGAGTATGGAAA
[1]
  PBM binding z-score: 2.76
[2]
  PBM binding z-score: 5.74
[3]
  PBM binding z-score: 4.56
[4]
  PBM binding z-score: 0.988
[5]
  PBM binding z-score: 4.23
[6]
  PBM binding z-score: 2.86
[7]
  PBM binding z-score: 0.194
[8]
  PBM binding z-score: 2.67
[9]
  PBM binding z-score: 0.266

## ACTATTTGTTGAGACGAGGGCAACCGATAGGTTG
[1]
  PBM binding z-score: 1.14
[2]
  PBM binding z-score: 0.614
[3]
  PBM binding z-score: 0.897
[4]
  PBM binding z-score: 0.884
[5]
  PBM binding z-score: 0.414
[6]
  PBM binding z-score: 1.21
[7]
  PBM binding z-score: 0.711
[8]
  PBM binding z-score: 0.711
[9]
  PBM binding z-score: 1.3

## GCTAGTTGGTCAGTAAAAGGTCACTCACCGGTCG
[1]
  PBM binding z-score: 5.26
[2]
  PBM binding z-score: 5.05
[3]
  PBM binding z-score: 4.43
[4]
  PBM binding z-score: 0.781
[5]
  PBM binding z-score: 4.21
[6]
  PBM binding z-score: 3.31
[7]
  PBM binding z-score: 1.47
[8]
  PBM binding z-score: 3.51
[9]
  PBM binding z-score: 1.36

## CCTATTGGGCCATCAGGTCATTGATATCAACGTT
[1]
  PBM binding z-score: 2.49
[2]
  PBM binding z-score: 2.26
[3]
  PBM binding z-score: 1.88
[4]
  PBM binding z-score: 0.643
[5]
  PBM binding z-score: 1.39
[6]
  PBM binding z-score: 3.3
[7]
  PBM binding z-score: 2.98
[8]
  PBM binding z-score: 2.12
[9]
  PBM binding z-score: 1.87

## TCTCGGTGGACACGAAGGTCAGAGCTTTCCAGAG
[1]
  PBM binding z-score: 3.04
[2]
  PBM binding z-score: 2.19
[3]
  PBM binding z-score: 1.97
[4]
  PBM binding z-score: 0.131
[5]
  PBM binding z-score: 1.55
[6]
  PBM binding z-score: 1.39
[7]
  PBM binding z-score: -0.0519
[8]
  PBM binding z-score: 1.02
[9]
  PBM binding z-score: -0.0711

## GCAGACAGGTGTAACGCAGGTAACTCAGGGTGGC
[1]
  PBM binding z-score: -0.771
[2]
  PBM binding z-score: -0.375
[3]
  PBM binding z-score: -0.631
[4]
  PBM binding z-score: -0.861
[5]
  PBM binding z-score: -0.21
[6]
  PBM binding z-score: 0.816
[7]
  PBM binding z-score: -0.935
[8]
  PBM binding z-score: -0.647
[9]
  PBM binding z-score: -0.598

## GCTTGTAGAGCAAGGTTAAGAAAGACTAAGCTAA
[1]
  PBM binding z-score: -0.118
[2]
  PBM binding z-score: 0.204
[3]
  PBM binding z-score: 0.162
[4]
  PBM binding z-score: -0.22
[5]
  PBM binding z-score: 0.282
[6]
  PBM binding z-score: 0.745
[7]
  PBM binding z-score: -1.02
[8]
  PBM binding z-score: -0.112
[9]
  PBM binding z-score: -0.25

## CCAGACAGGTGAAATGTAACTCAGTCTGGTACGC
[1]
  PBM binding z-score: -0.215
[2]
  PBM binding z-score: 0.487
[3]
  PBM binding z-score: 0.478
[4]
  PBM binding z-score: 0.261
[5]
  PBM binding z-score: 0.624
[6]
  PBM binding z-score: 0.0453
[7]
  PBM binding z-score: -0.307
[8]
  PBM binding z-score: 0.0659
[9]
  PBM binding z-score: -0.0884

## ACAGACAGGTGAGTGAAGGCAACTCAGCTGGACG
[1]
  PBM binding z-score: -0.0202
[2]
  PBM binding z-score: 0.0165
[3]
  PBM binding z-score: 0.418
[4]
  PBM binding z-score: -0.43
[5]
  PBM binding z-score: 0.192
[6]
  PBM binding z-score: 0.383
[7]
  PBM binding z-score: -0.689
[8]
  PBM binding z-score: -0.535
[9]
  PBM binding z-score: -0.742

## GCGACTGGGGGATCAGCAGGTTACCATAACTTAA
[1]
  PBM binding z-score: 0.909
[2]
  PBM binding z-score: 0.837
[3]
  PBM binding z-score: 0.34
[4]
  PBM binding z-score: 0.58
[5]
  PBM binding z-score: 1
[6]
  PBM binding z-score: 1.67
[7]
  PBM binding z-score: 0.806
[8]
  PBM binding z-score: 0.855
[9]
  PBM binding z-score: 0.0827

## CCTCGGATGACAACAGGAGGTCAGAGCTGCCAGA
[1]
  PBM binding z-score: 3
[2]
  PBM binding z-score: 2.24
[3]
  PBM binding z-score: 1.91
[4]
  PBM binding z-score: -0.48
[5]
  PBM binding z-score: 2.01
[6]
  PBM binding z-score: 1.92
[7]
  PBM binding z-score: 0.407
[8]
  PBM binding z-score: 1.55
[9]
  PBM binding z-score: 0.749

## GCTAGTTGGTCAGTAAAAGGTCACACAGCGGTCG
[1]
  PBM binding z-score: 4.98
[2]
  PBM binding z-score: 5.92
[3]
  PBM binding z-score: 5.1
[4]
  PBM binding z-score: 0.686
[5]
  PBM binding z-score: 5.48
[6]
  PBM binding z-score: 3.67
[7]
  PBM binding z-score: 1.78
[8]
  PBM binding z-score: 3.95
[9]
  PBM binding z-score: 2.18

## GCTTGTAGATCAAGGTGAAGAAAGACTAAGCTAA
[1]
  PBM binding z-score: -0.485
[2]
  PBM binding z-score: -0.139
[3]
  PBM binding z-score: -0.0485
[4]
  PBM binding z-score: -0.298
[5]
  PBM binding z-score: -0.15
[6]
  PBM binding z-score: 1.04
[7]
  PBM binding z-score: 0.0567
[8]
  PBM binding z-score: -0.394
[9]
  PBM binding z-score: -0.307

## CCGACTGGGGCAAGGTTACCTTAACGCACAGCCA
[1]
  PBM binding z-score: 1.27
[2]
  PBM binding z-score: 0.881
[3]
  PBM binding z-score: 1.11
[4]
  PBM binding z-score: -0.49
[5]
  PBM binding z-score: 1.1
[6]
  PBM binding z-score: 2.07
[7]
  PBM binding z-score: 1.66
[8]
  PBM binding z-score: -0.0796
[9]
  PBM binding z-score: -0.391

## TCATATTGGTAAAGGTGAAAGTCGAACGATATGA
[1]
  PBM binding z-score: 1.33
[2]
  PBM binding z-score: 1.28
[3]
  PBM binding z-score: 0.994
[4]
  PBM binding z-score: 0.405
[5]
  PBM binding z-score: 1.79
[6]
  PBM binding z-score: 1.08
[7]
  PBM binding z-score: -0.164
[8]
  PBM binding z-score: 0.612
[9]
  PBM binding z-score: -0.179

## TCTCGGAGGACACGAACGTCAGAGCTTTCCAGAG
[1]
  PBM binding z-score: 0.309
[2]
  PBM binding z-score: 0.302
[3]
  PBM binding z-score: 0.872
[4]
  PBM binding z-score: 0.441
[5]
  PBM binding z-score: 0.094
[6]
  PBM binding z-score: 1.25
[7]
  PBM binding z-score: 0.208
[8]
  PBM binding z-score: -0.0912
[9]
  PBM binding z-score: -0.356

## ACTACCAGGCCAAGGGTCACTCAAGATTAGTCCG
[1]
  PBM binding z-score: 4.07
[2]
  PBM binding z-score: 4.15
[3]
  PBM binding z-score: 3.87
[4]
  PBM binding z-score: 0.629
[5]
  PBM binding z-score: 4.2
[6]
  PBM binding z-score: 3.3
[7]
  PBM binding z-score: 1.15
[8]
  PBM binding z-score: 3.07
[9]
  PBM binding z-score: 2.13

## GGAACGAGGGCAAAGTTGAAAGCATCTGTCGACG
[1]
  PBM binding z-score: 1.51
[2]
  PBM binding z-score: 2.59
[3]
  PBM binding z-score: 1.86
[4]
  PBM binding z-score: 2.79
[5]
  PBM binding z-score: 2.88
[6]
  PBM binding z-score: 1.59
[7]
  PBM binding z-score: -0.341
[8]
  PBM binding z-score: 1.76
[9]
  PBM binding z-score: 0.999

## AGTCAATGTTCATCTAGGTAACGTAAGATATGCT
[1]
  PBM binding z-score: -0.0821
[2]
  PBM binding z-score: 0.125
[3]
  PBM binding z-score: 0.41
[4]
  PBM binding z-score: 0.291
[5]
  PBM binding z-score: 0.0893
[6]
  PBM binding z-score: 0.616
[7]
  PBM binding z-score: 0.345
[8]
  PBM binding z-score: -0.275
[9]
  PBM binding z-score: -0.282

## CCTGGCAGGCCAATCTGGGTCACTCAAGGCTTGA
[1]
  PBM binding z-score: 2.28
[2]
  PBM binding z-score: 1.11
[3]
  PBM binding z-score: 1.5
[4]
  PBM binding z-score: -0.376
[5]
  PBM binding z-score: 0.545
[6]
  PBM binding z-score: 3.8
[7]
  PBM binding z-score: 0.481
[8]
  PBM binding z-score: 0.406
[9]
  PBM binding z-score: -0.15
